According to PubChem BioAssay (EPA / NIEHS):
Results filed as inconclusive are left out. Calls of active or inactive are those of the source. The calls were made as follows: active = hit-call score of the fitted dose curve at least 0.9, where 1 is the maximum; inconclusive = response in the unintended direction; inactive = score below 0.9.

biological target: AR (gene 367) (UniProt P10275); experiment: ACEA_AR_antagonist_80hr: ACEA Biosciences xCELLigence Real-Time Cell Analysis on Androgen Receptor Antagonism for Proliferation (AID 2283787)
Method: ACEA_AR_antagonist is a cell-based, single-readout assay that uses 22Rv1, a human prostate cancer cell line, with measurements taken at 80 hours after chemical dosing in a 384-well plate, although TO5 and TO6 (mc0.srcf) used a 96-well plate. Differences in plate size can be ignored given data normalization.ACEA_AR_antagonist_80hr is one of two assay component(s) measured or calculated from the ACEA_AR assay. It is designed to make measurements of real-time cell-growth kinetics, a form of growth reporter, as detected with electrical impedance signals by Real-Time Cell Electrode Sensor (RT-CES) technology.Data from the assay component ACEA_AR_antagonist_80hr was analyzed in the positive analysis fitting direction relative to DMSO as the negative control and baseline of activity. Using a type of growth reporter, measures of the cells for loss-of-signal activity can be used to understand the signaling at the pathway-level as they relate to the gene AR. Furthermore, this assay endpoint can be referred to as a primary readout, because this assay has produced multiple assay endpoints where this one serves a signaling function. To generalize the intended target to other relatable targets, this assay endpoint is annotated to the nuclear receptor intended target family, where the subfamily is steroidal.
The xCELLigence system Multi-E-Plate stations were used to measure the time-dependent response to chemicals. Each compound was tested in an eight-point, 1:4 serial dilution series starting at a maximum final concentration of 100 uM. A maximum starting concentration of 0.5% DMSO was present in the 100 uM chemical samples and was diluted along with the test article dilution series. The screen was performed in biological duplicate using two separate, 96-well, E-Plates 96 for each dilution series (n = 2). Positive controls (MG132 and testosterone) and a negative control (assay media) were tested in quadruplicate on each testing plate. […] Reference compounds were tested with 8 concentrations with 1:5 serial dilutions. All screening was carried out by ACEA Biosciences, Inc. (San Diego, CA). 22Rv1 cells purchased from ATCC were maintained in media supplemented with 10% fetal bovine serum (FBS). Before screening, 22Rv1 cells were preconditioned in assay medium. Cells were then detached and seeded in E-Plates 96 in assay medium. After overnight monitoring of growth once every hour, compounds were added to […] cells and remained in the medium until the end of the experiment. Cellular responses were then recorded once every 5 min for the first 5 h, and once every hour for an additional 100 h.

AR (gene 367), sequence (P10275 whole entry, looked up): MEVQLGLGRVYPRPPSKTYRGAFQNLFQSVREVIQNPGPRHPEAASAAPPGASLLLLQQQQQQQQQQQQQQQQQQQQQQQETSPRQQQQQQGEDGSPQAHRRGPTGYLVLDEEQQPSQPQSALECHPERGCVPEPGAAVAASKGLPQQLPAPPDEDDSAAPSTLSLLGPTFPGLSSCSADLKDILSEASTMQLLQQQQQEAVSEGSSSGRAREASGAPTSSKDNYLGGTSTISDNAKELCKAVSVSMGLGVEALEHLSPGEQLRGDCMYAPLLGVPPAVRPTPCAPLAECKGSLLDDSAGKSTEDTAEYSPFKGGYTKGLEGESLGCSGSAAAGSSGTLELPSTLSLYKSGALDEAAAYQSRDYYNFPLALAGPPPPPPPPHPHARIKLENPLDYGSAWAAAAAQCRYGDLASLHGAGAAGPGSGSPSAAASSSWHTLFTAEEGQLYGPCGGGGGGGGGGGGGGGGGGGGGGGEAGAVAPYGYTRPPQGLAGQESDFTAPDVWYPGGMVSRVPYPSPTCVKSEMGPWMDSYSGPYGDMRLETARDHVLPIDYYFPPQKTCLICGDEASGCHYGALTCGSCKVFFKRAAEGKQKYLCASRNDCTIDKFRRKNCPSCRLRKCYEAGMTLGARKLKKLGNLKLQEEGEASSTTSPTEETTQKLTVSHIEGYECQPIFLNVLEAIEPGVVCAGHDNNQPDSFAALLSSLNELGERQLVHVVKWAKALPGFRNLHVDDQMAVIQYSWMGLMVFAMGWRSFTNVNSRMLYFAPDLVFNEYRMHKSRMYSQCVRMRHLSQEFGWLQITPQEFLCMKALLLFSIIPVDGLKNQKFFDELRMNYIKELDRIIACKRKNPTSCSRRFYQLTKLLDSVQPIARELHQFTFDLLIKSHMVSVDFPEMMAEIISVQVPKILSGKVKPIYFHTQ

| SMILES | outcome | AC50 |
| --- | --- | --- |
| C=CC(Cl)CCl (stereo not drawn) | inactive | – |
| O=C(CCl)Nc1ccccc1 | – | 16.6 µM (active) |
| O=C(N[C@H]1CN2CCC1CC2)c1ccc2c(c1)OCCO2 | inactive | – |
| CNC(=O)O/N=C/C(C)(C)S(C)(=O)=O | inactive | – |
| CC(=Cc1ccccc1)[N+](=O)[O-] | – | 6.33 µM (active) |
| O=S1(=O)OC(c2cc(Br)c(O)c(Br)c2)(c2cc(Br)c(O)c(Br)c2)c2ccccc21 | inactive | – |
| O=S1OC[C@@H]2[C@H](CO1)[C@]1(Cl)C(Cl)=C(Cl)[C@@]2(Cl)C1(Cl)Cl (stereo partly drawn) | inactive | – |
| O=C(NC(=O)c1c(F)cccc1F)Nc1cc(Cl)c(OC(F)(F)C(F)C(F)(F)F)cc1Cl (stereo not drawn) | – | 6.32 µM (active) |
| N#CCC#N | inactive | – |
| O=C1c2ccccc2C(=O)C1C(=O)C(c1ccccc1)c1ccc(Cl)cc1 (stereo not drawn) | – | 25 µM (active) |
| O=[N+]([O-])c1ccc(Cl)c([N+](=O)[O-])c1 | – | 24.8 µM (active) |
| COCCl | inactive | – |
| Cc1cc(Cl)ccc1OCCCC(=O)O | inactive | – |
